Measurements: PubChem BioAssay (Tox21)
Values joined by “and” are separate entries in the source; they are usually repeats but may differ in a detail not shown here. Equal values may be shown once. Records with an inconclusive call do not appear. Some compounds were tested as several samples or in several runs, with calls that do not always agree. Active and inactive are the calls of the source. Unless noted, the call rests on the fitted dose curve.

Key:
[1] = Nuclear factor erythroid 2-related factor 2/antioxidant responsive element (Nrf2/ARE) small molecule agonists: qHTS cell viability counter screen in human keratinocytes (AID 1919968; active means well fitted curve in the direction sought with a large enough effect in the repeat runs; an effect the other way counts as inactive or inconclusive; further: nearly all actives have a fitted effect of over 55% in size; further: potency means the concentration at half of the fitted maximal effect)
Method in brief: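 Measured as CellTiter-Fluor fluorescence, this readout tracks cytotoxicity in the same wells as the ARE-luciferase screen. HaCaT reporter cells (1,500/well) received compounds after a 5 h pre-incubation and were exposed for 23 h.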

[2] = Nuclear factor erythroid 2-related factor 2/antioxidant responsive element (Nrf2/ARE) small molecule agonists: luciferase reporter gene qHTS assay in human keratinocytes (AID 1919969); further: nearly all actives have a fitted effect of over 35% in size; further: potency means the concentration at half of the fitted maximal effect
[3] = molecular target: Gonadotropin-releasing hormone receptor (Homo sapiens) (UniProt P30968); test: Human gonadotropin-releasing hormone receptor (GnRHR) small molecule agonists, calcium flux assay in GnRHR-HEK293 cells (AID 1920063); further: nearly all actives have a fitted effect of over 35% in size
Gonadotropin-releasing hormone receptor (Homo sapiens), sequence (P30968 whole entry, looked up): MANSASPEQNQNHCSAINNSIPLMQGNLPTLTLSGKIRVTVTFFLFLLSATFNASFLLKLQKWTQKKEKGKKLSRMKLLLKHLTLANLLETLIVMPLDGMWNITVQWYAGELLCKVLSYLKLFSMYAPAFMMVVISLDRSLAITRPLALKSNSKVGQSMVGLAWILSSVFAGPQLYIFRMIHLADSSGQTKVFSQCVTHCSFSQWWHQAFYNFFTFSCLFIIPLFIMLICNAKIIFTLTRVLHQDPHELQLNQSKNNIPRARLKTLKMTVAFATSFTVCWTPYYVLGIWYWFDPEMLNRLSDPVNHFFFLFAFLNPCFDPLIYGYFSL
Method in brief: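 Fluorescence kinetics (480 nm excitation, 540 nm emission; 3 min, 1 s steps) report calcium mobilisation in human GnRHR-HEK293 cells in agonist mode. Dye incubation: 1 h, 37 C.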

[4] = molecular target: KiSS-1 receptor (Homo sapiens) (UniProt Q969F8); test: Human kisspeptin (KISS1R) small molecule agonists, calcium flux assay in KISS1R-HEK293 cells (AID 1920064; active means well fitted curve in the direction sought with a large enough effect in the repeat runs; an effect the other way counts as inactive or inconclusive)
KiSS-1 receptor (Homo sapiens), sequence (Q969F8 whole entry, looked up): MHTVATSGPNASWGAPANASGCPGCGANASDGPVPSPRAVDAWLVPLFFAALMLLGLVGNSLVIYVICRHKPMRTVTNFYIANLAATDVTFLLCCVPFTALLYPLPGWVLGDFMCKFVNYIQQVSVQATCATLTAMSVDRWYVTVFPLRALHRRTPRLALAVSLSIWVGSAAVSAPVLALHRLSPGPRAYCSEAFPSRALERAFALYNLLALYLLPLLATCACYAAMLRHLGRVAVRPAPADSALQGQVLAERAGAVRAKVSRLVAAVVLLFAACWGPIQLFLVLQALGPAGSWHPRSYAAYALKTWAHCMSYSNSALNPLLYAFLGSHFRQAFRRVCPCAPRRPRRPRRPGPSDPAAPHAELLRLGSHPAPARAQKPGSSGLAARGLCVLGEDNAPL
Method in brief: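 Measures KISS1R agonism through calcium-sensitive dye fluorescence in stably transfected HEK293 cells, read for 3 min after pin-tool compound delivery; 15-point titrations in triplicate.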

[5] = G protein-coupled receptor (GPCR) small molecule agonists, calcium flux assay: HEK293 wild type cell line counter screen (AID 1920065)
Method in brief: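 Readout: fluorescence at 480 nm excitation/540 nm emission, sampled at 1 s intervals for 3 min. Cells had been cultured 18 h, then dye-loaded 1 h at 37 C before compound or ATP addition.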

[6] = p53 small molecule agonists, cell-based qHTS assay with human liver microsomes (AID 1963577);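 further: p53 response element beta-lactamase reporter cells with liver microsomes plus NADPH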
Method in brief: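 With metabolic activation: human liver microsomes (0.5 mg/mL final) plus NADPH (0.5 mg/mL final) added alongside compounds to p53RE-bla cells; 16 h 37 C exposure; beta-lactamase read by LiveBLAzer fluorescence.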

[7] = p53 small molecule agonists, cell-based qHTS assay with rat liver microsomes (AID 1963578)
Method in brief: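 Metabolic activation by rat liver microsomes and NADPH, each 0.5 mg/mL final, added right after compounds to p53RE-bla reporter cells (4,000/well, plated 5 h earlier). 16 h at 37 C, then LiveBLAzer substrate for 2 h at room temperature in the dark; fluorescence read-out.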

[8] = p53 small molecule agonists, cell-based qHTS assay with human liver microsomes: qHTS cell viability counter screen (AID 1963579); further: nearly all actives have a fitted effect of over 45% in size
Method in brief: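 Metabolic activation used human liver microsomes and NADPH, both 0.5 mg/mL final, over 16 hours at 37 C on p53RE-bla cells (4,000/well). Cytotoxicity measured by CellTiter-Glo luminescence, 30 min at room temperature.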

[9] = p53 small molecule agonists, cell-based qHTS assay with rat liver microsomes: qHTS cell viability counter screen (AID 1963580); further: nearly all actives have a fitted effect of over 45% in size
Method in brief: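 p53RE-bla HCT-116 cells were exposed 16 h at 37 C to compounds with rat liver microsomes (0.5 mg/mL) and NADPH (0.5 mg/mL). Viability was measured in the same wells as ATP content by CellTiter-Glo luminescence.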

[10] = p53 small molecule agonists, cell-based qHTS assay: qHTS cell viability counter screen (AID 1963581); further: nearly all actives have a fitted effect of over 45% in size
Method in brief: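 In the same plates used for the p53 bla reporter, HCT-116 cells given compounds for 16 h at 37 C received CellTiter-Glo; luminescence was recorded 30 min later at room temperature.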

[11] = p53 small molecule agonists, cell-based qHTS assay (AID 1963582; active means well fitted activation curve with a large enough effect in the signal ratio in the repeat runs, not every such curve was filed as active; the % refers to the signal ratio)
Method in brief: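 Compounds are pin-transferred in DMSO onto p53RE-bla cells and incubated 16 h at 37 C. The B/G FRET beta-lactamase substrate is then applied for 2 h at RT and fluorescence recorded.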

[12] = molecular target: 5-hydroxytryptamine receptor 2A (Homo sapiens) (UniProt P28223); test: 5-hydroxytryptamine receptor 2A (HTR2A) small molecule antagonists, cell-based qHTS assay (AID 1963586); further: nearly all actives have a fitted effect of over 45% in size
5-hydroxytryptamine receptor 2A (Homo sapiens), sequence (P28223 whole entry, looked up): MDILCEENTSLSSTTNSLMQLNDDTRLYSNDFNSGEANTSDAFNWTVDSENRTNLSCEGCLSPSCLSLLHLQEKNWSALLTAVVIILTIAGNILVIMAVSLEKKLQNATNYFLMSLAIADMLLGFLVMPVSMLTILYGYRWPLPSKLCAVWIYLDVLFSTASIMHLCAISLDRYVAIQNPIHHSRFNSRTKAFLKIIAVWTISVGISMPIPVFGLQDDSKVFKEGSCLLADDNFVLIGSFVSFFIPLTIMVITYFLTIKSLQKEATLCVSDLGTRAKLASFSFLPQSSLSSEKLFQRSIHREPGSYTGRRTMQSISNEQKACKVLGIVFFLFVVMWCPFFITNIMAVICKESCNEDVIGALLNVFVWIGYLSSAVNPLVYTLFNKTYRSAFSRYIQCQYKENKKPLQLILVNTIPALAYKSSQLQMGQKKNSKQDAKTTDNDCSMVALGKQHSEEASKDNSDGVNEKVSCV
Method in brief: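 Antagonist-mode intracellular calcium assay: DOI (4 nM) added after 5 min compound pre-incubation at room temperature to dye-loaded HTR2A-CHO cells. Fluorescence followed for 3 min, sampled every second.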

[13] = molecular target: 5-hydroxytryptamine receptor 2A (Homo sapiens) (UniProt P28223); test: 5-hydroxytryptamine receptor 2A (HTR2A) small molecule agonists, cell-based qHTS assay (AID 1963587); further: nearly all actives have a fitted effect of over 30% in size; further: potency means the concentration at half of the fitted maximal effect
Method in brief: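 CHO cells stably expressing human HTR2A, plated 18 h, loaded with calcium dye 1 h at 37 C. Agonist mode: compounds added and intracellular calcium fluorescence recorded kinetically for 2 min at 1 sec intervals.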

[14] = molecular target: Muscarinic acetylcholine receptor M1 (Homo sapiens) (UniProt P11229); test: Cholinergic receptor muscarinic 1 (CHRM1) small molecule antagonists, cell-based qHTS assay (AID 1963588); further: nearly all actives have a fitted effect of over 40% in size; further: potency means the concentration at half of the fitted maximal effect
Muscarinic acetylcholine receptor M1 (Homo sapiens), sequence (P11229 whole entry, looked up): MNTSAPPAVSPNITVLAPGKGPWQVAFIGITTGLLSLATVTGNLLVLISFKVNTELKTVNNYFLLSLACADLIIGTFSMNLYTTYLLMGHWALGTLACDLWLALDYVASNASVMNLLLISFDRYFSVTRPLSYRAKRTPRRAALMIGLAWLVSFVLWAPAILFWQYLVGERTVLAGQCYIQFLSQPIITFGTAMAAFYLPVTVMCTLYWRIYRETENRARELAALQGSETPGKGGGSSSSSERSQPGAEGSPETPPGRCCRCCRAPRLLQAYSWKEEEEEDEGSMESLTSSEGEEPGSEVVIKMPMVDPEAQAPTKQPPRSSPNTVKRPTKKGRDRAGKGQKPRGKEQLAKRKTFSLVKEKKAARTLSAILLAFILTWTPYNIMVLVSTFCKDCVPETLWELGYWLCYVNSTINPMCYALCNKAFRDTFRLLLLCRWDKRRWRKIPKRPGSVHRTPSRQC
Method in brief: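 CHRM1-CHO calcium-flux assay, antagonist mode. Cells were seeded 18 h, dye-loaded 1 h at 37 C and given compound for 5 min at RT, then acetylcholine was added at 50nM. FDSS fluorescence was read 3 min; 15 concentrations, three runs.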

[15] = molecular target: Muscarinic acetylcholine receptor M1 (Homo sapiens) (UniProt P11229); test: Cholinergic receptor muscarinic 1 (CHRM1) small molecule agonists, cell-based qHTS assay (AID 1963589); further: nearly all actives have a fitted effect of over 35% in size
Method in brief: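 Each compound was tested at 15 concentrations across three independent runs on dye-loaded CHO cells stably expressing human CHRM1, reading intracellular calcium fluorescence kinetically at 1 sec intervals.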

[16] = cAMP Responsive Elements (CRE) small molecule agonists, cell-based qHTS assay (AID 1963590)
Method in brief: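 Cell line: CRE-bla HEK 293T; medium DMEM/10% dialyzed FBS/0.1 mM NEAA/1 mM pyruvate/25 mM HEPES; 3 h compound exposure; beta-lactamase FRET readout after 2 h substrate loading at RT.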

[17] = cAMP Responsive Elements (CRE) small molecule antagonists, cell-based qHTS assay (AID 1963591; active means well fitted inhibition curve with a large enough effect in the signal ratio in the repeat runs, not every such curve was filed as active; the % refers to the signal ratio)
Method in brief: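 Inhibition of NKH477-driven (0.25 uM final) CRE-beta-lactamase signal in HEK293T cells, 3 h compound exposure at 37 °C, detected by FRET substrate fluorescence.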

[18] = molecular target: Beta-2 adrenergic receptor (Homo sapiens) (UniProt P07550); test: Adrenergic beta2 receptor (ADRB2) small molecule antagonists, cell-based qHTS assay (AID 1963592); further: series mostly up to about 92 µM; nearly all actives have a fitted effect of over 50% in size
Beta-2 adrenergic receptor (Homo sapiens), sequence (P07550 whole entry, looked up): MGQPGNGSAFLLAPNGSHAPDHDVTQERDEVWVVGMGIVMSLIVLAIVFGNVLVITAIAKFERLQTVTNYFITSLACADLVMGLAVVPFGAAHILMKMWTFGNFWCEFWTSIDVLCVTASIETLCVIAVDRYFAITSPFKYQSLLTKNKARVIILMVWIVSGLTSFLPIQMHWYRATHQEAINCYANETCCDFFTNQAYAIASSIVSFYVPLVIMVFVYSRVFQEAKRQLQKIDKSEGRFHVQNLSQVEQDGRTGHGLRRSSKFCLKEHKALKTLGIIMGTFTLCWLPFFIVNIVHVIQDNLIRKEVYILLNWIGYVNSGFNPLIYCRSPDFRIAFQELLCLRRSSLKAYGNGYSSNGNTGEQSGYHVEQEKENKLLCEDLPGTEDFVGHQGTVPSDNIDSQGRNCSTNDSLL
Method in brief: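 Cells (CHO, stable ADRB2 overexpression) incubated 18-20hr at 37C; compounds added from DMSO; agonist mix (1nM isoproterenol, 100uM IBMX, 25uM Ro-20-1724) added; 0.5hr RT; d2-cAMP and anti-cAMP-cryptate added; 1hr RT; 665/615 nm read.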

[19] = molecular target: Beta-2 adrenergic receptor (Homo sapiens) (UniProt P07550); test: Adrenergic beta2 receptor (ADRB2) small molecule agonists, cell-based qHTS assay (AID 1963593);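 further: CHO cells stably overexpressing human ADRB2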
Method in brief: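 CHO cells stably over-expressing ADRB2 were plated overnight at 37C, then dosed with compounds plus a stimulation mix containing 100uM IBMX and 25uM Ro-20-1724 for 0.5hr at room temperature. cAMP was measured by HTRF competition, 1hr.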

[20] = molecular target: D(2) dopamine receptor (Homo sapiens) (UniProt P14416); test: Dopamine D2 receptor (DRD2) small molecule agonists, cell-based qHTS assay (AID 1963594); further: nearly all actives have a fitted effect of over 35% in size
D(2) dopamine receptor (Homo sapiens), sequence (P14416 whole entry, looked up): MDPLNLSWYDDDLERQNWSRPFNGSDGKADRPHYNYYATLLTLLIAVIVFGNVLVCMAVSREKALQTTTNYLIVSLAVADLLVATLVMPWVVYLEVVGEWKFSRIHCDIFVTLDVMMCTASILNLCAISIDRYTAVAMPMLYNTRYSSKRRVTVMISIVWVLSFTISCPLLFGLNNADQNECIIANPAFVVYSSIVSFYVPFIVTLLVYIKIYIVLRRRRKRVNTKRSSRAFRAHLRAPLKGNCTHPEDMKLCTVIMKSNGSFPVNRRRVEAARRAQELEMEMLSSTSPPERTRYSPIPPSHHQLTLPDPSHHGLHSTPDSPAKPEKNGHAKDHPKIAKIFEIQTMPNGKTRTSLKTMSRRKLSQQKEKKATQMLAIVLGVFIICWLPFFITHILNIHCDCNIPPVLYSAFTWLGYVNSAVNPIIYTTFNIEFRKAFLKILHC
Method in brief: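 HEK293 cells stably expressing human DRD2, pre-treated with PDE inhibitor Ro20-1724 (0.1 mM final) and compound 10 min at room temperature, then stimulated with NKH477 (200nM […]) for 30 min. cAMP read by HTRF (665/620 nm).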

Measured: Potency

CC1CC(=O)CC(C)(C)C1 (stereo not given)
inactive: all assays above

CC(=O)NCc1c(I)c(NC(C)=O)c(I)c(C(=O)O)c1I
inactive: all assays above

O=C1C=CC(=O)O1
inactive: all assays above

C1CCC(SSC2CCCCC2)CC1
inactive: all assays above

CC(C)(c1ccccc1)c1ccc(Nc2ccc(C(C)(C)c3ccccc3)cc2)cc1
inactive: all assays above

O=C1c2ccccc2C(=O)C1c1ccc2cc(S(=O)(=O)O)cc(S(=O)(=O)O)c2n1
active: [1] 58.9 µM
inactive: all other assays above

CCCOCCO
inactive and 12.5 nM (active): [14]
inactive: all other assays above

Cc1ccc2c(ccc3ccccc32)c1
inactive: all assays above

c1ccc2c(c1)Oc1ccccc1S2
inactive: all assays above

CCCCC(CC)COC(=O)CCCCCCCC(=O)OCC(CC)CCCC (stereo not given)
54.5 µM (active) and inactive: [1]
9.77 µM (active) and inactive: [13]
15.4 µM (active) and inactive: [2]
inactive: all other assays above
